PubChem BioAssay (NCATS)
Records with an inconclusive call do not appear. Activity calls are given as the source filed them. The call rests on the fitted dose curve; in most records, active means well fitted curve in the direction sought with a large enough effect; inconclusive means small, poorly fitted or top-dose-only effect, or another doubt; inactive means no such curve, though single readings can be large; an effect the other way counts as inactive or inconclusive.

Tests used:
[1] = system: W2; assay: qHTS profiling for inhibitors of Plasmodium falciparum proliferation (AID 504749);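 further: 0% = DMSO vehicle and full inhibition = artemisinin control; nearly all actives have a fitted effect of over 60% in size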; details: P. falciparum in erythrocytes, SYBR Green DNA, 72 h; series mostly up to 28.7 µM
Procedure, shortened: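 In a 72 h erythrocytic culture (37 C, humidified, 5% CO2) at 2.5% hematocrit and 0.3% starting parasitemia, compounds were tested; SYBR Green I in detergent lysis buffer stained parasite DNA overnight.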

[2] = system: CRL-7250; assay: Cytotoxic Profiling of Annotated Libraries Using Quantitative High-Throughput Screening (AID 1296008); details: Five cell lines viability, CellTiter-Glo ATP luminescence, 48-72 h; max response: stronger effect = lower value; further: nearly all actives have a fitted effect of over 60% in size; on max response: on the % scale 0 is the no-effect control and ±100 the full control effect
Procedure, shortened: (§1)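 Cytotoxicity was measured as CellTiter-Glo ATP luminescence, read after 10 min at room temperature. Compound treatment of the cells lasted 48 or 72 hr at 37 degrees Celsius in a qHTS format.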

[3] = system: HEK293; assay: as above; details: Five cell lines viability, CellTiter-Glo ATP luminescence, 48-72 h; max response: stronger effect = lower value
Procedure, shortened: as §1

[4] = system: HaCat; assay: as above; details: Five cell lines viability, CellTiter-Glo ATP luminescence, 48-72 h; max response: stronger effect = lower value
Procedure, shortened: as §1

[5] = system: KB-3-1; assay: as above; details: Five cell lines viability, CellTiter-Glo ATP luminescence, 48-72 h; max response: stronger effect = lower value
Procedure, shortened: as §1

[6] = system: NIH3T3; assay: as above; details: Five cell lines viability, CellTiter-Glo ATP luminescence, 48-72 h; max response: stronger effect = lower value
Procedure, shortened: as §1

[7] = system: MCC-13; assay: qHTS assay to identify novel small-molecules to repurpose for Merkel cell carcinoma treatment (AID 1296009); details: MCC and control cell lines, CellTiter-Glo viability, 72 h; series mostly up to 46 µM; further: nearly all actives have a fitted effect of over 60% in size; further: potency means the concentration at half of the fitted maximal effect
Procedure, shortened: (§2)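 Cell viability measured by CellTiter-Glo following 72 hr compound treatment at 37 degree celsius, with NPC and MIPE libraries tested in 8- and 11-point concentration series.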

[8] = system: MCC-26; assay: as above; details: MCC and control cell lines, CellTiter-Glo viability, 72 h; series mostly up to 46 µM
Procedure, shortened: as §2

[9] = system: MKL-1; assay: as above; details: MCC and control cell lines, CellTiter-Glo viability, 72 h; series mostly up to 46 µM
Procedure, shortened: as §2

[10] = system: MKL-2; assay: as above; details: MCC and control cell lines, CellTiter-Glo viability, 72 h; series mostly up to 46 µM
Procedure, shortened: as §2

[11] = system: UISO; assay: as above; details: MCC and control cell lines, CellTiter-Glo viability, 72 h; series mostly up to 46 µM
Procedure, shortened: as §2

[12] = system: WaGa; assay: as above; details: MCC and control cell lines, CellTiter-Glo viability, 72 h; series mostly up to 46 µM
Procedure, shortened: as §2

[13] = system: C33A; assay: Primary qHTS to identify gynecologic anti-cancer compounds using libraries of approved drugs and bioactive compounds (AID 1345084); details: Gynecologic cancer cell panel viability, ATPlite luminescence, 48 h; series mostly up to 57.5 µM; further: on the % scale 0 is the no-effect control and ±100 the full control effect; nearly all actives have a fitted effect of over 55% in size
Procedure, shortened: (§3)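 Cells, 1,000 per well, were allowed to settle for 16 h at 37 C before compound addition. Five concentrations were tested for 48 h, and viability was read by ATPlite luminescence after 15 min at room temperature.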

[14] = system: CAOV3; assay: as above; details: Gynecologic cancer cell panel viability, ATPlite luminescence, 48 h; series mostly up to 57.5 µM
Procedure, shortened: as §3

[15] = system: CASKI; assay: as above; details: Gynecologic cancer cell panel viability, ATPlite luminescence, 48 h; series mostly up to 57.5 µM
Procedure, shortened: as §3

[16] = system: Es-2; assay: as above; details: Gynecologic cancer cell panel viability, ATPlite luminescence, 48 h; series mostly up to 57.5 µM
Procedure, shortened: as §3

[17] = system: HeLa; assay: as above; details: Gynecologic cancer cell panel viability, ATPlite luminescence, 48 h; series mostly up to 57.5 µM
Procedure, shortened: as §3

CCNC(=O)/C=C/c1cccc(Br)c1
inactive: Potency [1] | outcome [2] | max response [3] -0.855% | max response [4] 0.498% | max response [5] -0.104% | max response [6] -21% | Potency [7] | Potency [8] | Potency [9] | Potency [10] | Potency [11] | Potency [12] | Potency [13] | Potency [14] | Potency [15] | Potency [16] | Potency [17]

O=[N+]([O-])c1cccc(S(=O)(=O)NCCNS(=O)(=O)c2cccc([N+](=O)[O-])c2)c1
inactive: outcome [2] | max response [3] -16% | max response [4] 0.408% | max response [5] 2.2% | max response [6] -4.18% | Potency [7] | Potency [8] | Potency [9] | Potency [10] | Potency [11] | Potency [12] | Potency [13] | Potency [15] | Potency [16] | Potency [17]

O=C(O)C(Cc1cc(I)c(O)c(I)c1)c1ccccc1 (stereo not drawn)
inactive: Potency [1] | max response [2] -5.72% | max response [3] 1.09% | max response [4] -3.38% | max response [5] -19.5% | max response [6] -19.3% | Potency [7] | Potency [8] | Potency [9] | Potency [10] | Potency [11] | Potency [12] | Potency [13] | Potency [14] | Potency [15] | Potency [16] | Potency [17]

C#C[C@]1(O)CC[C@H]2[C@@H]3CCc4cc(OC)ccc4[C@H]3CC[C@@]21C
inactive: Potency [1] | max response [2] -13.3% | max response [3] -6.93% | max response [4] -21.7% | max response [5] 0.369% | max response [6] -5.18% | Potency [7] | Potency [8] | Potency [9] | Potency [11] | Potency [12] | Potency [13] | Potency [14] | Potency [15] | Potency [16] | Potency [17]

CCc1oc2ccccc2c1C(=O)c1cc(I)c(O)c(I)c1
inactive: Potency [1] | max response [2] -2.92% | max response [3] -23.3% | max response [4] -7.93% | max response [5] -18.7% | max response [6] -1.15% | Potency [7] | Potency [8] | Potency [9] | Potency [10] | Potency [12] | Potency [13] | Potency [14] | Potency [15] | Potency [16] | Potency [17]

OC1C(O)C(O)C(O)C(O)C1O (stereo not drawn)
inactive: Potency [1] | outcome [2] | max response [3] 2.94% | max response [4] 2.27% | max response [5] -8.66% | max response [6] -6.2% | Potency [7] | Potency [8] | Potency [9] | Potency [10] | Potency [11] | Potency [12] | Potency [13] | Potency [14] | Potency [15] | Potency [16] | Potency [17]

Clc1cccc(C(c2ccc3nc[nH]c3c2)n2ccnc2)c1 (stereo not drawn)
inactive: max response [2] -3.34% | max response [3] 1.25% | max response [4] -3.24% | max response [5] 11.8% | max response [6] -0.487% | Potency [7] | Potency [8] | Potency [9] | Potency [10] | Potency [11] | Potency [12] | Potency [13] | Potency [15] | Potency [16] | Potency [17]

Nc1nc(-c2ccccc2)c(Br)c(=O)[nH]1
inactive: Potency [1] | max response [2] -18.3% | max response [3] -28.5% | max response [4] -7.63% | max response [5] 4.06% | max response [6] -18.4% | Potency [7] | Potency [8] | Potency [9] | Potency [10] | Potency [11] | Potency [12] | Potency [13] | Potency [14] | Potency [15] | Potency [16] | Potency [17]

C=CCN1CCc2nc(N)sc2CC1
inactive: Potency [1] | max response [2] -5.69% | max response [3] 0.777% | max response [4] -12.6% | max response [5] 3.04% | max response [6] 2.55% | Potency [7] | Potency [8] | Potency [9] | Potency [10] | Potency [11] | Potency [12] | Potency [13] | Potency [14] | Potency [15] | Potency [16] | Potency [17]

CC[C@H](c1ccc(O)cc1)[C@@H](CC)c1ccc(O)cc1
inactive: Potency [1] | max response [2] 3.93% | max response [3] -17.5% | max response [4] 0.0962% | max response [5] 5.55% | max response [6] 4.6% | Potency [7] | Potency [8] | Potency [9] | Potency [13] | Potency [14] | Potency [15] | Potency [16] | Potency [17]

CCC1NC(=O)c2cc(S(N)(=O)=O)c(Cl)cc2N1 (stereo not drawn)
inactive: max response [2] -0.729% | max response [3] -0.132% | max response [4] -3.39% | max response [5] -10.4% | max response [6] 3.38% | Potency [7] | Potency [8] | Potency [9] | Potency [10] | Potency [11] | Potency [12] | Potency [13] | Potency [15] | Potency [16] | Potency [17]

Cc1nc(-c2ccc(Cl)cc2)oc1COC(C)(C)C(=O)O
inactive: Potency [1] | outcome [2] | max response [3] 4.06% | max response [4] 3.89% | max response [5] -5.49% | max response [6] 1.1% | Potency [7] | Potency [9] | Potency [10] | Potency [11] | Potency [12] | Potency [13] | Potency [14] | Potency [15] | Potency [16] | Potency [17]

CCCCCCCCCCCCCCCC(=O)O
inactive: Potency [1] | max response [2] -4.95% | max response [3] -5.26% | max response [4] -1.81% | max response [5] 2.75% | max response [6] 4.34% | Potency [7] | Potency [8] | Potency [9] | Potency [10] | Potency [11] | Potency [12] | Potency [13] | Potency [14] | Potency [15] | Potency [16] | Potency [17]

O=[N+]([O-])c1ccc(/C=N\O)o1
inactive: max response [2] -1.03% | max response [3] -8.88% | max response [4] 1.07% | max response [5] -13.1% | max response [6] -18.1% | Potency [7] | Potency [8] | Potency [13] | Potency [14] | Potency [15] | Potency [16] | Potency [17]
active: Potency [9] 18.8 µM | Potency [12] 23.7 µM
